Tests used:
[1] = target: ALK tyrosine kinase receptor (Homo sapiens) (UniProt Q9UM73); details: at 10 µM
[2] = target: T1, Activin receptor type-1B (Homo sapiens) (UniProt P36896); details: at 1 µM
T1 sequence (whole entry): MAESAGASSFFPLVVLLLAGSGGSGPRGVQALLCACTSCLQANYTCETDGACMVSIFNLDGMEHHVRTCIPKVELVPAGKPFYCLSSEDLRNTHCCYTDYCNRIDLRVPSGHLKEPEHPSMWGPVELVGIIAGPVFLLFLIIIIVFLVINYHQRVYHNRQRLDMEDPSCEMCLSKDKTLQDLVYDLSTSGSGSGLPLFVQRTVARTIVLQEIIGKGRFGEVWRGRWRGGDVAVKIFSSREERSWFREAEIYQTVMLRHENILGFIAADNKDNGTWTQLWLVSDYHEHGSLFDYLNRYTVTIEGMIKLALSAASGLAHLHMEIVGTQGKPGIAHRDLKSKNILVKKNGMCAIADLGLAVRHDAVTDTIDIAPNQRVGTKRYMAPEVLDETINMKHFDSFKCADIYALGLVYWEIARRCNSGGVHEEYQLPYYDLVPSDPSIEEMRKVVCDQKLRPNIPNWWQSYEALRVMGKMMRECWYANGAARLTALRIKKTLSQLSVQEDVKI

[3] = target: T1, Activin receptor type-1B (Homo sapiens); details: at 10 µM
[4] = target: T2, AMP-activated protein kinase (AMPK) alpha-1/beta-1/gamma-1 (Homo sapiens) (UniProt P54619+Q9Y478+Q13131); details: at 1 µM
T2 sequence (P54619 whole entry): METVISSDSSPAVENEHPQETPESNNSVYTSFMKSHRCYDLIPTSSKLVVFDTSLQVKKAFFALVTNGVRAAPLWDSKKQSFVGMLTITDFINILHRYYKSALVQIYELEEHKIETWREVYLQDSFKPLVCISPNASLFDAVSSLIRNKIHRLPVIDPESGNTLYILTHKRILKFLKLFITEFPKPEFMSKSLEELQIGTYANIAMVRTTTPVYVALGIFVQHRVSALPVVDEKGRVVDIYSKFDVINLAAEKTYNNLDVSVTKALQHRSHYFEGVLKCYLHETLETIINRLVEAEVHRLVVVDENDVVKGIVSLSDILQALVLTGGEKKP
T2 sequence (Q13131 whole entry partner): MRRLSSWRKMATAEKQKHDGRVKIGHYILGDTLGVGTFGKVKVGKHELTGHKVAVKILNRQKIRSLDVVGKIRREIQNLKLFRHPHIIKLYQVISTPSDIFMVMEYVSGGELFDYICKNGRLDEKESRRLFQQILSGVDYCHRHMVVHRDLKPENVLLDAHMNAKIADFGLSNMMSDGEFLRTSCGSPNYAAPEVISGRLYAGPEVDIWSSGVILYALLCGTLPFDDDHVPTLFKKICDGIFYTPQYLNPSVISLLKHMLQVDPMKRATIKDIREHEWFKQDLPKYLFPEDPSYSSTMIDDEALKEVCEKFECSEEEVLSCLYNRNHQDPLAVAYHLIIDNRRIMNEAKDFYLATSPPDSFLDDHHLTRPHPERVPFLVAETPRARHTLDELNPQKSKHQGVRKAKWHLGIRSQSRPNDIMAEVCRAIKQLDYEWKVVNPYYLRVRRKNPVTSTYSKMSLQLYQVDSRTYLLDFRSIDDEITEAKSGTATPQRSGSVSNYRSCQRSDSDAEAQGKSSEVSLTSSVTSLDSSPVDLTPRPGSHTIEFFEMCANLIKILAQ
T2 sequence (Q9Y478 2-270 partner limits assumed): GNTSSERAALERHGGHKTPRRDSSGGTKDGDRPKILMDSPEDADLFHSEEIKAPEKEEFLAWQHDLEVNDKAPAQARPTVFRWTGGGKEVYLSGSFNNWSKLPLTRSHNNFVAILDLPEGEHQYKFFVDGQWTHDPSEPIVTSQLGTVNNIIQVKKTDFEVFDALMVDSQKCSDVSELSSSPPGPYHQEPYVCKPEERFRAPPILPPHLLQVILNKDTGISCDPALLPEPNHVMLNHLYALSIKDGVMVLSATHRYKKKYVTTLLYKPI

[5] = target: T2, AMP-activated protein kinase (AMPK) alpha-1/beta-1/gamma-1 (Homo sapiens); details: at 10 µM
[6] = target: T3, AMP-activated protein kinase, AMPK (Homo sapiens) (UniProt P54646+O43741+P54619+Q9UGJ0+Q9Y478+Q13131+Q9UGI9); details: at 1 µM
[7] = target: T3, AMP-activated protein kinase, AMPK (Homo sapiens); details: at 10 µM
[8] = target: T4, NUAK family SNF1-like kinase 1 (Homo sapiens) (UniProt O60285); details: at 1 µM
T4 sequence (whole entry): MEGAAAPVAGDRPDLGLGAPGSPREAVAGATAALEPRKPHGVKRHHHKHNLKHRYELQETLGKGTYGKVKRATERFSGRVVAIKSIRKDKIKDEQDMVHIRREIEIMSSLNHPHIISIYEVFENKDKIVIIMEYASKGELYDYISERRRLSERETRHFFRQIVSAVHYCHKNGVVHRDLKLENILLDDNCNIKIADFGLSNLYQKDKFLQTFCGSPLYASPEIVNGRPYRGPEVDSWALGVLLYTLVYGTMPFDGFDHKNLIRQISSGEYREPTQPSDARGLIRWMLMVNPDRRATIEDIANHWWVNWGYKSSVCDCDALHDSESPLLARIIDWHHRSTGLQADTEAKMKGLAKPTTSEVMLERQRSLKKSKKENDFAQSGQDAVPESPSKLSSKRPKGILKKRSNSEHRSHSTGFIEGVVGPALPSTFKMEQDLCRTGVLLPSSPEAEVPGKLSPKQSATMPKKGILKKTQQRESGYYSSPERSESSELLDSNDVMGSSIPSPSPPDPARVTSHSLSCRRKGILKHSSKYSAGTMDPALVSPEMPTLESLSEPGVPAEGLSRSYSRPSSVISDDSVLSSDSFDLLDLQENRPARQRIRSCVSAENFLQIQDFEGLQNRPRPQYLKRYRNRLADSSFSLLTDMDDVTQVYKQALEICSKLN

[9] = target: T4, NUAK family SNF1-like kinase 1 (Homo sapiens); details: at 10 µM
[10] = target: T5, Mitogen-activated protein kinase kinase kinase 5 (Homo sapiens) (UniProt Q99683); details: at 1 µM
T5 sequence (whole entry): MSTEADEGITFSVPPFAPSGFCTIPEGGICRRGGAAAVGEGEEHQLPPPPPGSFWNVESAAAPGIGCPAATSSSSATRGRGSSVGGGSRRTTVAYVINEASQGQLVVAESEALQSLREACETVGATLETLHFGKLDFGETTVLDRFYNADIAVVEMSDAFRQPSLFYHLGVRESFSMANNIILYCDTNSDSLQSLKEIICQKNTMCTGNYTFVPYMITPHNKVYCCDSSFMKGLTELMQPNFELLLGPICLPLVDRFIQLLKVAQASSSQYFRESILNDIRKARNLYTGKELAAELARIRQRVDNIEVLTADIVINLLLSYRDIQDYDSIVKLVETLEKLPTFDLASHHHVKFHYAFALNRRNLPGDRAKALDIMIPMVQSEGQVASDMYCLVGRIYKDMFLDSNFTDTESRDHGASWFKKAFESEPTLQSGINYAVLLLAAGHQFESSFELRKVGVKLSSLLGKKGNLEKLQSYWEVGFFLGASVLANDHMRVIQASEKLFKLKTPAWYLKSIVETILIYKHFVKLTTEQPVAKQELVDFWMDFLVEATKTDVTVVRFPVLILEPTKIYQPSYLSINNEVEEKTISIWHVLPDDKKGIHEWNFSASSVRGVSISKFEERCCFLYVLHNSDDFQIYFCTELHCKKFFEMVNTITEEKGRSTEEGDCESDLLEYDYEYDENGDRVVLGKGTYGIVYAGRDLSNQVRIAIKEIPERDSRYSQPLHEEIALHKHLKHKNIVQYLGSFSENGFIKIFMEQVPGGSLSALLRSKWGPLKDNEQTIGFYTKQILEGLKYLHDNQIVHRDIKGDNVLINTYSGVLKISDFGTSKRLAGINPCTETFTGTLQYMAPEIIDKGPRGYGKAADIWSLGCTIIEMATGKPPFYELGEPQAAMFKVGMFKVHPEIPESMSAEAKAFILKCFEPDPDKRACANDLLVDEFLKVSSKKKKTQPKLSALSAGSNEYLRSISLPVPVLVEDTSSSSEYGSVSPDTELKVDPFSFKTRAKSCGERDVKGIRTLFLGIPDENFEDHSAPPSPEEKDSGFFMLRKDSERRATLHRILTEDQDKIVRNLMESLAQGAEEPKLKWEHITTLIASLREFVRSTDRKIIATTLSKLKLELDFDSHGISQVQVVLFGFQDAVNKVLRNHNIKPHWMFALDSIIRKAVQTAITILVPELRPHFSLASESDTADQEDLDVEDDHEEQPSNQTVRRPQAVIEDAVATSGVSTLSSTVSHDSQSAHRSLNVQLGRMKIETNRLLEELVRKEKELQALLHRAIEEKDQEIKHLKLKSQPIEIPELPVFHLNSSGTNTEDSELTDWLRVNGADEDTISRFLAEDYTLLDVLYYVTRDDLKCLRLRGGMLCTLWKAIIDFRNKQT

ALK tyrosine kinase receptor (Homo sapiens), sequence (Q9UM73 19-1620 limits assumed): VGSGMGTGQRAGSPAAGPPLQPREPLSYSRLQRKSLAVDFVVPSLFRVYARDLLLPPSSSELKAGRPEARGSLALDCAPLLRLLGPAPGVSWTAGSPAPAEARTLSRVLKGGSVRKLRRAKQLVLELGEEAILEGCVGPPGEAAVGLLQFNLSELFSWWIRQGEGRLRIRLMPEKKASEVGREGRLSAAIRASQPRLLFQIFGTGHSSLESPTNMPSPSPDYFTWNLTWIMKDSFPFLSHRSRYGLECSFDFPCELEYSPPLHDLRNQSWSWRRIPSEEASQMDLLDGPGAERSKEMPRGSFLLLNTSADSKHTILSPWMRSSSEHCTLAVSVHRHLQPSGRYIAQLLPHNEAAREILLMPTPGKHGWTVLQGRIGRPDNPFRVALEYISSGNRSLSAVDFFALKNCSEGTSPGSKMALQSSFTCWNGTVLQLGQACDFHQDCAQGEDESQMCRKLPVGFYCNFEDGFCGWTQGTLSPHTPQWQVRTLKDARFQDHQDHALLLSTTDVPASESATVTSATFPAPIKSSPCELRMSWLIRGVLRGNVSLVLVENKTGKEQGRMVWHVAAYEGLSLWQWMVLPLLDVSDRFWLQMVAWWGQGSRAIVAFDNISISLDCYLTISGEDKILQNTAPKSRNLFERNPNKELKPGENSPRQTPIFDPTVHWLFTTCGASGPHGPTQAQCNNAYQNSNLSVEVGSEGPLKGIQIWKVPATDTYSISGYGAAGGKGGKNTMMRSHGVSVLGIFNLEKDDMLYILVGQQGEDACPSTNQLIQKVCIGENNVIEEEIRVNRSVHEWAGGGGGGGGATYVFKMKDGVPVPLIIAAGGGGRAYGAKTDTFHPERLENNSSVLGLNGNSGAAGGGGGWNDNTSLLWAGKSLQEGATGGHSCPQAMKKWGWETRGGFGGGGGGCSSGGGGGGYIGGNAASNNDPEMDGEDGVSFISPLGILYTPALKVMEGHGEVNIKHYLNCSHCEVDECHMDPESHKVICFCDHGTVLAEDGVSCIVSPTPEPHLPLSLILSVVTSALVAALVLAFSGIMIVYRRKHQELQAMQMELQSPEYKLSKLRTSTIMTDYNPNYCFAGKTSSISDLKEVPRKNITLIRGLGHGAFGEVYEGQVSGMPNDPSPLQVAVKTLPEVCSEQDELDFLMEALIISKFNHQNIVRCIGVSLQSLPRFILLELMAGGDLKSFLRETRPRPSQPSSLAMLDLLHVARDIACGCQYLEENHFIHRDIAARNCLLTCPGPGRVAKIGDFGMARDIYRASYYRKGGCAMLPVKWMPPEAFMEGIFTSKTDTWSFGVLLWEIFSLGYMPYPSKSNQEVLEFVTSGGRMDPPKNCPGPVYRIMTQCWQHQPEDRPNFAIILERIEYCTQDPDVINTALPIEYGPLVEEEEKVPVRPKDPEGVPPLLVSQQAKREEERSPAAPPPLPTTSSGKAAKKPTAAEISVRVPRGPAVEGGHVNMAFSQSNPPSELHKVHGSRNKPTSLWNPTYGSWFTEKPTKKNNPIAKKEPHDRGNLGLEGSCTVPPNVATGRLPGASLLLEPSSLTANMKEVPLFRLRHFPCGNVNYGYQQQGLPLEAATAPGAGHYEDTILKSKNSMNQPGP

Row | SMILES | residual activity [1] [%] | residual activity [2] [%] | residual activity [3] [%] | residual activity [4] [%] | residual activity [5] [%] | residual activity [6] [%] | residual activity [7] [%] | residual activity [8] [%] | residual activity [9] [%] | residual activity [10] [%]
1 | c1ccc(-c2n[nH]c3c2oc2ccccc23)cc1 | 32 | 134 | 99 | 89 | 49 | 91 | 47 | 89 | 65 | 95
2 | CC[n+]1c(/C=C/N(C)c2ccccc2)n(-c2ccccc2)c2ccc(-c3nc4ccccc4s3)cc21 | 69 | 122 | 87 | 97 | 75 | 116 | 91 | 121 | 89 | 106
3 | O=C1NC(=O)c2c1c1c3ccccc3[nH]c1c1[nH]c3cc(Br)ccc3c21 | 69 | 106 | 99 | 84 | 87 | 82 | 69 | 52 | 45 | 102
4 | Cc1cncc2cccc(S(=O)(=O)N3CCCN(C(=O)CN)C[C@H]3C)c12 |  | 137 | 86 | 98 | 66 | 97 | 45 | 95 | 71 | 98
5 | O=C1NC(=O)/C(=C\c2ccc3nccnc3c2)S1 | 46 | 115 | 93 | 94 | 45 | 108 | 56 | 90 | 81 | 78
6 | CCN(CC)CCCCN1c2ccccc2Oc2ccc(Cl)cc21 | 132 | 136 | 100 | 116 | 100 | 131 | 112 | 115 | 87 | 96
7 | COc1cc2ncnc(Nc3ccc(Oc4ccccc4)cc3)c2cc1OC | 72 | 121 | 112 | 86 | 140 | 94 | 144 | 104 | 79 | 84
8 | CC(=O)c1ccc(N2CCOCC2)cc1O | 93 | 129 | 106 | 102 | 90 |  |  | 97 | 92 | 92
9 | O=c1cc(-c2cccc3c2Sc2ccccc2S3)oc(N2CCOCC2)c1 | 84 | 88 | 97 | 108 | 90 | 102 | 95 | 102 | 83 | 102
10 | N#CC(C#N)=C(N)/C(C#N)=C/c1ccc(O)cc1 |  |  |  | 92 | 79 | 100 |  |  | 96 | 81
11 | COc1ccc(C(=O)Nc2sc3c(c2C(N)=O)CCCC3)cc1OC | 72 |  | 83 | 90 | 78 | 93 | 75 | 87 | 75 | 114
12 | c1ccc2c(-c3ccncc3)c[nH]c2c1 | 105 |  | 110 | 93 | 82 |  | 85 | 97 | 84 | 93
13 | N#C/C(=C(\N)Sc1ccc(N)cc1)c1ccccc1C(F)(F)F | 65 | 108 | 111 | 75 | 57 | 77 | 62 | 106 | 62 | 106
14 | COc1cc2ncnc(Nc3ccc(NC(=O)c4ccccc4)cc3)c2cc1OC | 57 |  | 105 |  | 90 |  | 88 |  | 86 | 103
15 | Cc1cc2ncc(-c3ccccc3)nc2cc1C | 60 |  |  | 105 | 74 |  |  | 92 | 94 | 78
16 | Oc1n[nH]c2nnc(-c3c(-c4ccccc4)nn4ccccc34)cc12 | 89 |  | 115 | 86 | 82 | 97 | 90 | 100 | 45 | 111
17 | Cc1ccc(S(=O)(=O)/C=C/C#N)cc1 | 93 | 103 | 106 | 89 | 89 | 87 | 86 | 109 | 94 | 111
18 | COc1cc2ncc(-c3ccccc3)nc2cc1OC |  |  |  | 86 | 82 |  | 75 |  | 77 | 83
19 | CC(C)n1cnc2c(NCc3ccccc3)nc(NCCCO)nc21 | 64 | 106 | 111 | 88 | 87 | 99 | 90 | 99 | 83 | 113

— ChEMBL document CHEMBL2218924, “A broad activity screen in support of a chemogenomic map for kinase signalling research and drug discovery” (Biochem J, 2013)
